# This excerpt belongs to a sample that is enriched for hits.
# HIV RNase H inh-1 = HIV-1 RT RNase H inhibitors, primary screen, biochemical, fluorescence | Gag-Pol polyprotein (Human immunodeficiency virus type 1 group M subtype B (isolate … | RT-RNase H RNA/DNA duplex cleavage | inhibition, % at 10 µM | actives 1.9% (n = 65,000) | AID 565, 2006; in the data active means inhibition above about 50%
# RmlC RmlD mix = RmlC and RmlD coupled enzyme inhibitors, primary screen, biochemical, 384-well, compound mixtures, retest | actives 0.39% (n = 110,000) | inhibition, % at 5.5 µM | RmlC/RmlD coupled enzyme inhibition, 384-well mixture HTS; in the data active means inhibition above about 30%, passing the limit was not always enough; inconclusive means no clear call, values can overlap the other calls
# HIV RNase H inh-2 = HIV-1 RT RNase H inhibitors, retest, confirmation, biochemical; actives 39% (n = 1,000); inhibition, % at 10 µM; Recombinant RT RNase H, fluorescent RNA/DNA duplex cleavage; shares compounds with HIV RNase H inh-1; in the data active means inhibition above about 48%; inconclusive means no clear call, values can overlap the other calls
# Starred values were filed as active, the others as inactive; ? = inconclusive; nt = no result given.
SMILES,HIV RNase H inh-1,RmlC RmlD mix,HIV RNase H inh-2
O=C(NCc1ccco1)c1cc2cc3ccc(Cl)cc3nc2o1,65.9*,10.8,58.3*
CCCCCCn1c(SCC(=O)Nc2cc(C)on2)nc2ccccc2c1=O,47.2,4.5,nt
N=c1c(C(=O)NCC2CCCO2)cc2c(=O)n3ccccc3nc2n1Cc1cccnc1 (stereo unspecified),2.7,45.3,nt
N#Cc1c(N)sc(=S)c2c1CCN(Cc1ccccc1)C2,66.0*,118.7*,35.0
N#Cc1c(NC(=O)c2ccncc2)sc2c1CCC2,63.6*,15.0,24.9
CCCCN(Cc1ccccc1)S(=O)(=O)c1cc(Br)cc2c1N(C(C)=O)C(C)C2 (stereo unspecified),nt,0.7,nt
COc1ccc(-n2nc(C(=O)NCc3ccco3)c3c4ccccc4n(C)c3c2=O)cc1Cl,71.2*,14.2,8.5
CSc1nnc2c3cc(C)ccc3n(Cc3ccccc3)c2n1,50.2*,-12.7,-3.0
COc1ccc(-n2c(SCC(=O)N3CCCCC3)nc(O)cc2=O)cc1,1.1,-10.6,nt
Cn1c(=O)oc2cc(S(=O)(=O)NCCN3CCCCCC3)ccc21,-29.8,-4.2,nt
CCSc1nnc(NC(=O)c2cc3c(s2)CCCC3)s1,11.4,-7.0,nt
N#C/C(=C/c1ccc(Sc2nc3ccccc3[nH]2)o1)c1ccccc1F,nt,0.4,nt
O=C(c1ccco1)N1CCN=C1SCc1ccccc1F,-19.3,-8.5,nt
CCOc1ccc(N2C(=O)c3cccnc3C2Nc2ccc(Cl)cc2)cc1 (stereo unspecified),20.0,-5.0,nt
CCOc1cc2[nH]c(=O)n(Cc3ccc(C(=O)NCCOC)cc3)c(=O)c2cc1OCC,-110.0,nt,nt
CCc1ccc(N/C(SC)=C(/C#N)C(N)=O)cc1,-18.1,-3.0,nt
c1ccc2c(c1)nnn2Cc1nnc2sc(-c3ccc4c(c3)OCCO4)nn12,91.3*,-1.1,52.4*
Cc1ccc(-c2nnc3sc(-c4ccc5c(c4)OCCO5)nn23)cc1,1.2,nt,nt
Cc1ccc2c(c1C)NC(C(=O)O)C1CC=CC21 (stereo unspecified),96.0*,1.5,68.7*
CCCOC(=O)NC(CC)COC(=O)Nc1cc(C)ccc1C (stereo unspecified),92.6*,2.1,-0.5
O=c1c2[nH]c3ccc(F)cc3c2ncn1CCN1CCOCC1,69.7*,4.7,-0.5
Cc1cccn2c(=O)c3cc(C#N)c(=NC(=O)c4ccncc4)n(Cc4ccco4)c3nc12,-2.9,nt,nt
Nc1ccc(N2CCCCC2)cc1N1CCCCC1,-2.8,nt,nt
CCc1cc(=O)oc2cc(C)c(CN3CCCCC3)c(O)c12,3.0,10.1,nt
CC1(C)CC(=O)c2sc(N3CCCCC3)nc2C1,-0.6,-4.5,nt
SMILES,HIV RNase H inh-1,RmlC RmlD mix,HIV RNase H inh-2
Cc1cc(NC(=O)CN2CCCCCCC2)no1,-0.1,5.4,nt
Nc1nc(SCc2ccc3c(c2)OCO3)n[nH]1,-31.2,4.7,nt
CCSc1ccccc1C(=O)Nc1nncs1,56.0*,9.1,17.9
c1ccc(Cn2ncc3ccccc32)cc1,-51.5,8.5,nt
O=c1/c(=C\c2cccn2-c2ccccc2)sc2nc3ccccc3n12,89.4*,-1.4,60.7*
COc1cc(N=c2ssnc2Cl)cc(OC)c1OC,90.6*,12.3,76.1*
COc1cc(C2C(C#N)=C(N)Oc3cc(C)n(CCc4ccccc4)c(=O)c32)cc2c1OCO2 (stereo unspecified),77.3*,-10.4,28.1
CCOC(=O)c1sc(NC(=O)CSc2nnc(Cc3ccccc3)o2)c(C#N)c1C,90.4*,nt,53.8*
CCc1cn([C@H]2C[C@H](O)[C@@H](CO)O2)c(=O)[nH]c1=O,-5.0,10.0,nt
CC(=O)n1cc([C@@H]2C=C(C(=O)NCc3ccccc3)O[C@H](OCCCCO)C2)c2ccccc21,nt,4.4,nt
CCS(=O)(=O)n1nc(NCc2cccc(OC)c2)nc1NCc1cccc(OC)c1,-10.3,-0.7,nt
Cc1ccc(NC2c3ncccc3C(=O)N2c2ccccc2C)cc1C (stereo unspecified),56.2*,14.5,11.0
NC(=O)c1ccccc1NS(=O)(=O)c1ccc2c(c1)OCCO2,nt,9.1,nt
c1ccc(-c2nnc3sc(-c4csc5c4CCCC5)nn23)cc1,69.4*,-0.2,?
CC(C)(C)c1ccc(-c2nnc3sc(-c4ccncc4)nn23)cc1,94.7*,-3.2,57.6*
COc1ccc(C2C3=C(CC(C)(C)CC3=O)Nc3c2c(=O)[nH]c(=O)n3Cc2ccccc2)cc1OC (stereo unspecified),4.9,2.2,nt
Cc1nc(N)sc1-c1csc(Nc2ccccc2)n1,-1.8,7.9,nt
CCOc1ccccc1N1CCN(Cc2cccc(OC)c2OC)CC1,3.2,10.3,nt
CN(C)c1ccc(NC(=O)CN2C(=O)CC(c3ccccc3)=Nc3ccccc32)cc1,88.7*,-12.0,40.7
Nc1c(C(=O)N2CCOCC2)sc(=S)n1-c1ccccc1,94.5*,3.2,64.6*
Cc1oc2cc(OCC(=O)O)ccc2c(=O)c1Oc1ccccc1,-5.8,5.5,nt
C=CCn1c(SCc2cc(=O)n3ccsc3n2)nnc1C1CCCCC1,66.8*,6.1,-0.6
CCOC(=O)c1ccc(-n2c(N)c(C(=O)NCC3CCCO3)sc2=S)cc1 (stereo unspecified),nt,-9.0,nt
CSc1nc2sc3c(c2c2nnnn12)CCCC3,51.1*,4.1,33.4
Cc1ccc(CNC(=O)COC(=O)c2ccc(S(=O)(=O)N3CCCC3)cc2)cc1,nt,9.2,nt
SMILES,HIV RNase H inh-1,RmlC RmlD mix,HIV RNase H inh-2
Cc1cc(/C=C(\C#N)C(=O)NCc2cccs2)c(C)n1-c1ccc([N+](=O)[O-])cc1,nt,2.2,nt
CC(C)c1cc(C(=O)N2CCN(C(c3ccccc3)c3ccccc3)CC2)no1,73.8*,nt,49.5
Cc1cc(=O)oc2c(CN3CCN(C)CC3)c(O)c(Cl)cc12,2.8,nt,nt
CC(=O)Oc1ccc(N2C(=O)C3C4C=CC(CO)(O4)C3C2=O)cc1 (stereo unspecified),nt,22.8,nt
CC(=O)N1CCc2cc(S(=O)(=O)NC(CC(C)C)C(=O)Nc3cc(C(=O)O)ccc3C)ccc21 (stereo unspecified),61.3*,nt,21.7
O=C(CSc1nnnn1-c1ccc2c(c1)OCCO2)N1CCc2ccccc21,1.0,7.2,nt
Cc1cc(NC(=O)c2ccc(S(=O)(=O)N3CCOCC3)cc2)nc2c1c(=O)oc1ccccc12,41.0,nt,nt
CCSc1nnc(NC(=O)C2Cc3ccccc3CN2C(=O)c2ccco2)s1 (stereo unspecified),53.3*,-4.9,?
C=CCn1c(=O)c(C(=O)Nc2nnc(C)s2)c(O)c2ccccc21,83.4*,nt,98.5*
COc1ccccc1NC(=O)CSc1nnc(COc2ccc(Cl)cc2)n1Cc1ccco1,-9.1,-4.0,nt
O=C1CC(c2ccccc2)Cc2nc(N3CCc4ccccc43)ncc21 (stereo unspecified),78.2*,-2.0,93.8*
O=C(CCC(=O)OCCCC(F)(F)C(F)(F)F)Nc1ccc(Cl)cc1Cl,nt,14.2,nt
CNNC(=O)C(C)NC(=O)c1ccc(Br)cc1 (stereo unspecified),nt,7.7,nt
CSc1nc(N(CCO)CCO)c2sc3nc(-c4ccco4)c4c(c3c2n1)CCC4,56.4*,-9.0,16.1
CCCCNC(=O)c1sc(=S)n2c1[nH]c(=O)c1ccccc12,11.4,8.1,nt
O=S(=O)(c1ccccc1)N(Cc1nc(-c2ccccc2)no1)C1CCCCC1,5.1,10.6,nt
COc1cc(Cn2c(N)c(C#N)c3nc4ccccc4nc32)cc(OC)c1,0.5,nt,nt
Cc1ccccc1-n1c(SC/C(O)=C(\C#N)c2nc3ccccc3[nH]2)nnc1-c1ccncc1,13.7,8.1,nt
Cc1ccc(S(=O)(=O)NC(=O)c2cc(C)n(-c3cc(S(=O)(=O)N4CCOCC4)ccc3N3CCCC3)c2C)cc1,nt,-11.4,nt
O=C(O)c1ccc2c(c1)NC(=O)C(N1CCCC1)S2 (stereo unspecified),92.1*,12.0,62.8*
O=C(Nc1ccc(Cl)c(-c2nc3ccccc3[nH]2)c1)c1cccnc1,nt,3.2,nt

# Screening data from PubChem.
